According to the supplement of paper PMC6555819:

Key:
Assay in all cases: PBM binding z-score (relative to random genomic background probes); higher = stronger binding; sequences stand for … in GC…GCGATTGACAGCGTAGAATGAAGG
[1] = tested on: PPARg:RXRa DBDmut IVT, anti-RXR (DBD mutation: RXRa K156A/R161A, NR concentration 270 nM, RXRa partner concentration 90 nM)
How it was run: (§1)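 The probes on custom Agilent 4×180K protein-binding microarrays were double-stranded, with 34-nt variable regions bearing direct-repeat seeds, single-nucleotide variants, half-site ablations and random human genomic background sequences. Incubation lasted 1 h with ligand-free nuclear receptor dimers in PBS pH 7.4, 2% milk, 0.02% Triton X-100, 1 mM DTT, 0.2 mg/mL BSA and 0.4 mg/ml salmon testes DNA. Antibodies against each partner (one per run) detected bound dimers, and fluorescence scans were regression-normalized. Binding z-scores take the random background probes as reference.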

[2] = tested on: PPARg:RXRa IVT, anti-PPARg (NR concentration 270 nM, RXRa partner concentration 90 nM)
How it was run: as §1

[3] = tested on: PPARg DBDmut:RXRa IVT, anti-PPARg (DBD mutation: PPARg1 K132A/R137A, NR concentration 270 nM, RXRa partner concentration 90 nM)
How it was run: as §1

[4] = tested on: PPARg DBDmut IVT, anti-PPARg (DBD mutation: PPARg1 K132A/R137A, NR concentration 270 nM)
How it was run: as §1

[5] = tested on: PPARg homodimer (NR concentration 180 nM)
How it was run: as §1

[6] = tested on: PXR:RXRa (NR concentration 270 nM, RXRa partner concentration 90 nM)
How it was run: as §1

[7] = tested on: PXR homodimer (NR concentration 270 nM)
How it was run: as §1

[8] = tested on: RARa:RXR (NR concentration 270 nM, RXRa partner concentration 90 nM)
How it was run: as §1

[9] = tested on: RARa homodimer (NR concentration 270 nM)
How it was run: as §1

[10] = tested on: RARb:RXRa (NR concentration 270 nM, RXRa partner concentration 90 nM)
How it was run: as §1

[11] = tested on: RARb homodimer (NR concentration 270 nM)
How it was run: as §1

[12] = tested on: RARg:RXRa (NR concentration 270 nM, RXRa partner concentration 90 nM)
How it was run: as §1

[13] = tested on: RARg homodimer (NR concentration 270 nM)
How it was run: as §1

[14] = tested on: RXRa DBDmut IVT, anti-RXR (DBD mutation: RXRa K156A/R161A, NR concentration 90 nM)
How it was run: as §1

[15] = tested on: RXRa homodimer (NR concentration 180 nM)
How it was run: as §1

[16] = tested on: THRa:RXRa (NR concentration 90 nM, RXRa partner concentration 90 nM)
How it was run: as §1

[17] = tested on: THRa homodimer (NR concentration 90 nM)
How it was run: as §1

[18] = tested on: VDR homodimer (NR concentration 270 nM)
How it was run: as §1

Row | Sequence | PBM binding z-score [1] | PBM binding z-score [2] | PBM binding z-score [3] | PBM binding z-score [4] | PBM binding z-score [5] | PBM binding z-score [6] | PBM binding z-score [7] | PBM binding z-score [8] | PBM binding z-score [9] | PBM binding z-score [10] | PBM binding z-score [11] | PBM binding z-score [12] | PBM binding z-score [13] | PBM binding z-score [14] | PBM binding z-score [15] | PBM binding z-score [16] | PBM binding z-score [17] | PBM binding z-score [18]
1 | AACTCTAGGTAAAAGTTCAGTGAATCCCGAGGAT | 2.73 | 3.74 | 1.15 | 0.487 | 1.93 | 1.83 | 1.06 | 1.75 | 0.344 | 2.42 | 2.27 | 1.77 | 1.69 | 0.858 | 1.76 | 1.22 | 0.014 | 1.4
2 | CCTTACGAGTCACTGACAGGTTATAGCATTTGGA | 0.816 | 0.0297 | 1.14 | 0.808 | 1.1 | 0.7 | 0.734 | 1.15 | 1.48 | 0.807 | 1.23 | 1.22 | 0.808 | 0.998 | 0.893 | 0.852 | 0.813 | 0.964
3 | TCGAGTAGGTTAGGGGCATTCAGAATGGCGTCGA | 1.95 | 1.44 | -0.138 | -0.987 | 1.13 | 0.245 | 0.264 | 0.141 | -0.19 | 1.13 | 0.976 | 0.269 | 0.406 | 0.45 | 0.658 | 0.87 | 0.0711 | 0.98
4 | TAGCCTAGGTCAGATCGGTCCAGTATACGCTATA | 0.702 | 1.74 | -0.14 | -0.564 | -0.166 | 2.34 | -0.919 | 0.948 | -0.74 | 2.78 | 1.89 | 2.06 | 3.2 | -0.21 | 1.2 | 2.97 | 0.0173 | 0.23
5 | CTACTAAGGTGAACAAGGTCGTTGATTACTATTC | 3.87 | 3.07 | 0.656 | 0.383 | 1.12 | 3.22 | 2.35 | 3.18 | 0.606 | 2.4 | 2.33 | 2.35 | 1.64 | 1.81 | 2.34 | 3.61 | 2.82 | 2.67
6 | CAAACTAGGTCAAGAGGTCAAATTCCGCTTCCCG | 7.98 | 8.45 | 2.67 | 2.22 | 6.39 | 6.47 | 2.4 | 7.61 | 2.96 | 5.63 | 5.63 | 8.27 | 7.69 | 2.86 | 8.31 | 4.58 | 2.73 | 4.49
7 | CGTCCAAGGTCCAAGGTCAGTGAAGAGATGACGG | -0.345 | 0.595 | -0.804 | -0.592 | 1.34 | 1.67 | 0.584 | 2.28 | 0.674 | 3.29 | 3.34 | 2.9 | 3.28 | 1.38 | 2.23 | 2.99 | 1.89 | 1.73
